Reference: PubChem BioAssay (Tox21)
Inconclusive results are not listed. Entries that show only a call come without a potency. Activity calls are given as the source filed them. Unless noted, calls follow the shape of the dose curve; as a rule, active = well fitted cell-killing curve with a large enough effect in the repeat runs; inconclusive = weak or mixed curves; inactive = no such curve, though single readings can be large or run the other way.

target: Peroxisome proliferator-activated receptor delta (Homo sapiens) (UniProt Q03181); assay: qHTS assay to identify small molecule agonists of the peroxisome proliferator-activated receptor delta (PPARd) signaling pathway (AID 743212; calls by dose curve;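 also: HEK293H cells with PPARd UAS beta-lactamase reporter GeneBLAzer system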); conditions: HEK293H PPARd-UAS-bla, beta-lactamase FRET ratio, 17 h; series mostly up to 62.6 µM
Sequence (Q03181 whole entry, looked up): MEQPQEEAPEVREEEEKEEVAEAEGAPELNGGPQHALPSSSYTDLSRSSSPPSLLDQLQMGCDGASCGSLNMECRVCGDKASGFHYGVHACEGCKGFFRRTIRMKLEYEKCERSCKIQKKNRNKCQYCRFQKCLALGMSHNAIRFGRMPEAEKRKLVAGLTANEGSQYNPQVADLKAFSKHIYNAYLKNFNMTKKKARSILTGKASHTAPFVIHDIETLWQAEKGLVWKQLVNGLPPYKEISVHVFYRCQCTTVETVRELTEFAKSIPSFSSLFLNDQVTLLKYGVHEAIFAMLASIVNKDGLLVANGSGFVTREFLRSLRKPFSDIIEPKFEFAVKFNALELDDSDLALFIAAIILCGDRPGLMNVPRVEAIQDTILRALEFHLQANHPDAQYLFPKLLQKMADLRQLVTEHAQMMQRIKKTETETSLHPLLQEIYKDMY
Method in brief: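 Steps: seed PPARd-bla HEK293H cells; incubate 5 h, 37 C, 5% CO2; add compounds in DMSO; incubate, 37 C; add LiveBLAzer B/G FRET substrate; hold 2 h at room temperature; measure fluorescence.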

Row | SMILES | outcome
1 | CC(=O)O[C@H]1C[C@@H]2CC[C@@H]3[C@H](CC[C@@]4(C)[C@H]3C[C@H]([N+]3(C)CCCCC3)[C@@H]4OC(C)=O)[C@@]2(C)C[C@@H]1N1CCCCC1 | inactive
2 | CC(C)CCCC(C)CCO (stereo unspecified) | inactive
3 | CC(=O)NCCCS(=O)(=O)O | inactive
4 | CCCCC(CC)(CO)CO | inactive
5 | N#CCCNCCC#N | inactive
6 | CCCCOC(=O)c1ccccc1C(=O)OCC(CC)CCCC (stereo unspecified) | inactive
7 | CC(=O)Nc1ccc(/C=N/NC(N)=S)cc1 | inactive
8 | CCCC[C@H]1CN(CC2CCOCC2)C(=O)OC12CCN(C1(C)CCN(C(=O)c3c(C)ncnc3C)CC1)CC2 | inactive
9 | CCCCOC(O)CC (stereo unspecified) | inactive
10 | CC(=O)OCCc1ccccc1 | inactive
11 | CCCCc1cc2ccccc2c(OCCN(C)C)n1 | inactive
12 | O=c1[nH]cnc2ccccc12 | inactive
13 | COCCOCCOCCOCCOC | inactive
14 | CC(C)c1ccccc1C(C)C | inactive
15 | Nc1nc(N)c(-c2ccccc2)s1 | inactive
16 | CNS(=O)(=O)Cc1ccc2[nH]cc(CCN(C)C)c2c1 | inactive
17 | CCN1CCC[C@H]1CNC(=O)c1c(OC)ccc(Br)c1OC | inactive
18 | N[C@H]1C(O)O[C@H](CO)[C@H](O)[C@@H]1O (stereo partly specified) | inactive
19 | CC(C)(C)c1cc(CCC(=O)OCC(COC(=O)CCc2cc(C(C)(C)C)c(O)c(C(C)(C)C)c2)(COC(=O)CCc2cc(C(C)(C)C)c(O)c(C(C)(C)C)c2)COC(=O)CCc2cc(C(C)(C)C)c(O)c(C(C)(C)C)c2)cc(C(C)(C)C)c1O | inactive
20 | CCOC(=O)CC(=O)c1cc(F)c(Cl)nc1Cl | inactive
21 | CCN(CC)C(C)=O | inactive
22 | COC(=O)C(C)=O | inactive
23 | Oc1ccc(Sc2ccc(O)cc2)cc1 | inactive
24 | Cc1cccc(OCCOc2cccc(C)c2)c1 | inactive

tested on: not listed separately; assay: qHTS assay to identify small molecule antagonists of the peroxisome proliferator-activated receptor delta (PPARd) signaling pathway - cell viability counter screen (AID 743213); conditions: PPARd-bla HEK293H viability, CellTiter-Glo luminescence, 17 h; series mostly up to 62 µM; also: nearly all actives have a fitted effect of over 50% in size
Method in brief: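 Luminescence from CellTiter-Glo, added after the bla read and incubated 30 min at room temperature, gives viability of HEK293H PPARd-bla cells exposed to compounds for 17 h at 37 C with 300 nM L165041.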

Row | SMILES | Potency
25 | CC(CN)CCCN (stereo unspecified) | inactive
26 | CC(C)(C)c1cc(CO)cc(C(C)(C)C)c1O | inactive
27 | CC(=O)O[C@H]1C[C@@H]2CC[C@@H]3[C@H](CC[C@@]4(C)[C@H]3C[C@H]([N+]3(C)CCCCC3)[C@@H]4OC(C)=O)[C@@]2(C)C[C@@H]1N1CCCCC1 | inactive
28 | CC(C)CCCC(C)CCO (stereo unspecified) | inactive
29 | CC(=O)NCCCS(=O)(=O)O | inactive
30 | N#CCCNCCC#N | inactive
31 | CCCCOC(=O)c1ccccc1C(=O)OCC(CC)CCCC (stereo unspecified) | inactive
32 | CCOc1ccc2[nH]cc(C(=O)NCc3ccccc3)c(=O)c2n1 | inactive
33 | CC(=O)Nc1ccc(/C=N/NC(N)=S)cc1 | inactive
34 | CCCCCCCCC(CO)CCCCCC (stereo unspecified) | inactive
35 | CCCCOC(O)CC (stereo unspecified) | inactive
36 | O=C1CCCCCO1 | inactive
37 | CC(=O)OCCc1ccccc1 | inactive
38 | CCCCc1cc2ccccc2c(OCCN(C)C)n1 | inactive
39 | CC(C)c1ccccc1C(C)C | inactive
40 | Nc1nc(N)c(-c2ccccc2)s1 | inactive

Row | SMILES | Potency
41 | CNS(=O)(=O)Cc1ccc2[nH]cc(CCN(C)C)c2c1 | inactive
42 | O=C(O)C1CCC(C(=O)O)CC1 (stereo unspecified) | inactive
43 | C=C(C)C(=O)OC(C)C | inactive
44 | COC(Cc1ccccc1)OC | inactive
45 | O=C(O)/C=C/c1cnc[nH]1 | inactive
46 | CCN1CCC[C@H]1CNC(=O)c1c(OC)ccc(Br)c1OC | inactive
47 | N[C@H]1C(O)O[C@H](CO)[C@H](O)[C@@H]1O (stereo partly specified) | inactive
48 | CC(C)(C)c1cc(CCC(=O)OCC(COC(=O)CCc2cc(C(C)(C)C)c(O)c(C(C)(C)C)c2)(COC(=O)CCc2cc(C(C)(C)C)c(O)c(C(C)(C)C)c2)COC(=O)CCc2cc(C(C)(C)C)c(O)c(C(C)(C)C)c2)cc(C(C)(C)C)c1O | inactive
49 | CCOC(=O)CC(=O)c1cc(F)c(Cl)nc1Cl | inactive
50 | CCN(CC)C(C)=O | inactive
51 | C=CCCCCCC | inactive
52 | COC(=O)C(C)=O | inactive
53 | Oc1ccc(Sc2ccc(O)cc2)cc1 | inactive
54 | C=C(C)C(=O)OCCOc1ccccc1 | inactive
55 | Cc1cccc(OCCOc2cccc(C)c2)c1 | inactive
56 | CC(C)NCC(O)COc1ccc(CC(N)=O)cc1 (stereo unspecified) | inactive
